About 79,000 compounds went through this panel and 15% of them were active in at least one assay; those are over-represented in the sample as a whole. Rule as the data show it: active = growth inhibition above about 70%; inactive = the rest.
Key:
[1] = NCI Yeast Anticancer Drug Screen. Data for the rad50 strain (AID 155);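 also: 0% = growth of vehicle-only cultures of the same strain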; settings: S. cerevisiae rad50 strain growth inhibition; at 50.0 µM; active compounds read high
Outline: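 Relative growth inhibition (compound vs vehicle) was measured in yeast with a defined repair-gene alteration.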

[2] = NCI Yeast Anticancer Drug Screen. Data for the mec2-1 strain (AID 157); settings: S. cerevisiae mec2-1 strain, at 50.0 µM, active compounds read high
Outline: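 Vehicle-treated cultures served as reference for growth inhibition of compound-exposed mec2-1 yeast.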

[3] = NCI Yeast Anticancer Drug Screen. Data for the sgs1 mgt1 strain (AID 161);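 also: 0% = growth of cultures given vehicle only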; settings: S. cerevisiae sgs1 mgt1 strain, at 50.0 µM, active compounds read high
Outline: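 Inhibition of yeast growth, normalised to vehicle-treated controls, is reported for a strain bearing genetic alterations in DNA damage repair.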

[4] = NCI Yeast Anticancer Drug Screen. Data for the cln2 rad14 strain (AID 165);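 also: 0% = growth equal to vehicle treated cultures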; settings: S. cerevisiae cln2 rad14 strain, at 50.0 µM, active compounds read high
Outline: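 Each compound was tested on cln2 rad14 yeast. Inhibition of growth was calculated against vehicle-exposed controls.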

[5] = NCI Yeast Anticancer Drug Screen. Data for the bub3 strain (AID 167); settings: S. cerevisiae bub3 mutant strain, at 50.0 µM, active compounds read high
Outline: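 Screening used yeast with an engineered genetic alteration affecting cell cycle control. Compound-exposed cultures were compared with vehicle cultures, and reduced growth was taken as inhibition.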

[6] = NCI Yeast Anticancer Drug Screen. Data for the mlh1 rad18 strain (AID 175); settings: S. cerevisiae mlh1 rad18 strain growth inhibition; at 50.0 µM; active compounds read high
Outline: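 Vehicle-treated cultures served as the reference for growth inhibition in a yeast strain carrying DNA damage repair alterations exposed to each compound.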

Measured: growth inhibition

Cc1ccc(N)cc1S(=O)(=O)O
inactive: [1] 29.8% | [2] -10.6% | [3] -9.45% | [4] -14.8% | [5] 3% | [6] 21.6%

Cc1nc2ccc(Cl)c(Cl)c2s1
inactive: [1] 2% | [2] -16.3% | [3] -3% | [4] -26% | [5] 6.65% | [6] -10.4%

O=C(CC(C(=O)c1cccs1)c1ccsc1)c1ccc(Cl)s1 (stereo unspecified)
inactive: [1] -5.35% | [2] -15% | [3] -11.1% | [4] 4.2% | [5] -2.2% | [6] -5.05%

CC(=O)C[n+]1ccccc1Sc1ccc(Cl)cc1
inactive: [1] 12.6% | [2] -9.25% | [3] 14.1% | [4] 19.1% | [5] 3.55% | [6] 56.7%

CCCNC=O
inactive: [1] -6.8% | [2] -7.85% | [3] -13.8% | [4] -14.4% | [5] -5.1% | [6] -5%

CCCCNC(=O)C(C)S(=O)(=O)c1ccc(C)cc1 (stereo unspecified)
inactive: [1] 6.6% | [2] 16.4% | [3] -17.3% | [4] -21.7% | [5] -2% | [6] 11.8%

NC(=O)c1ccc(Cl)c([N+](=O)[O-])c1
inactive: [1] 8.2% | [2] 2.85% | [3] -7.3% | [4] 6.45% | [5] -31.3% | [6] 2.15%

Cn1c2ccccc2c2nc3ccccc3c(Cl)c21
inactive: [1] -43.5% | [2] -12.8% | [3] -49.9% | [4] -12.9% | [5] -39.9% | [6] -31.9%

CC(C)(C)OC(=O)C1C(=O)CC(c2ccccc2)C1c1ccccc1 (stereo unspecified)
inactive: [1] -3.05% | [2] -3% | [3] 1.25% | [4] -7.8% | [5] -5.7% | [6] -1.9%

c1ccc2c(c1)SCCCSCCCS2
inactive: [1] -4.35% | [2] -4.6% | [3] -5.45% | [4] -9.4% | [5] 9.15% | [6] -11.4%

CCCCN(CCCC)C(=O)/C=C\C(=O)O
inactive: [1] -6.6% | [2] 1% | [3] -0.2% | [4] 28.1% | [5] -1.2% | [6] 4.9%

CC(CN1CCCC1)(Oc1ccccc1)C(=O)c1ccccc1 (stereo unspecified)
inactive: [1] 16.6% | [2] -0.45% | [3] 15.1% | [4] 7.8% | [5] 10.1% | [6] 2.45%

O=C(Nc1ccc(Cl)c(Cl)c1)C(Cl)Cl
inactive: [1] 23.5% | [2] 15.1% | [3] 50.5% | [4] 30.2% | [5] 39.1% | [6] 10.3%

CC1=NOC(C)(O)/C1=N/O (stereo unspecified)
inactive: [1] 6.8% | [2] 1.05% | [3] 17.9% | [4] -2.75% | [5] 9.75% | [6] -21.3%

O=C(O)CSc1ccc2c3c(cccc13)C(=O)c1ccccc1-2
inactive: [1] -9.9% | [2] 27.4% | [3] 7.95% | [4] 26% | [5] 56.8% | [6] 3.1%

CN(C)CCNC(=O)c1ccc(C(=O)NCCN(C)C)c2c(C(=O)NCCN(C)C)ccc(C(=O)NCCN(C)C)c12
inactive: [1] 19.1% | [2] 41.3% | [3] 37.2% | [4] 54.7% | [5] 4.5% | [6] 8.5%

CC(C)c1ccc(/C=N\N(C)C)cc1
inactive: [1] 2.3% | [2] 2.05% | [3] -13.8% | [4] -5.6% | [5] -2.9% | [6] -1.75%

CC(C)(O)c1cc2nc3ccccc3nc2n1CCO
inactive: [1] -19.6% | [2] -22.4% | [3] 8.45% | [4] 4.25% | [5] 4.25% | [6] -14.4%

CC1CCOC(/C=C/c2ccccc2)O1 (stereo unspecified)
inactive: [1] -7.9% | [2] -6.7% | [3] 5.7% | [4] 30.1% | [5] 40.8% | [6] -1.75%

CCCCCC(=O)/C=C/CC(CCCCCCC#N)C(CC(OC)OC)[N+](=O)[O-] (stereo unspecified)
inactive: [1] -42.2% | [2] -24.2% | [3] 0.9% | [4] 14.3% | [5] -1.75% | [6] -37.4%

CCC(C(=O)NC1c2ccccc2Oc2ccccc21)c1ccccc1 (stereo unspecified)
inactive: [1] -0.85% | [2] -9.85% | [3] 0.55% | [4] -12.4% | [5] 4.5% | [6] -2.5%

O=NN1C2CCCCC2C2CCCCC21 (stereo unspecified)
inactive: [1] -9% | [2] 20.5% | [3] -14.7% | [4] -5.25% | [5] 26.2% | [6] 3.8%

CCN(CC)c1ccc(/C=C\c2c(C)cnc3ccccc23)cc1
inactive: [1] 8.85% | [2] 10% | [3] 17.9% | [4] -24.4% | [5] 34.6% | [6] -9.45%

CCCCN=C=C(c1ccccc1)c1ccccc1
inactive: [1] 22% | [2] 12.5% | [3] -0.85% | [4] -35.8% | [5] -7.75% | [6] -15.1%

COc1ccc(CCN/C=C(\C)C(=O)c2ccc(F)cc2)cc1OC
inactive: [1] 11.2% | [2] -4.6% | [3] -13.6% | [4] -29.2% | [5] -13.9% | [6] -4.5%

N#CCC1(O)c2ccccc2-c2ccccc21
inactive: [1] -11.9% | [2] 7.45% | [3] 8% | [4] -6.25% | [5] 1.4% | [6] 9.9%

Cc1ccc(Nc2ccc(O)c3c2C(=O)c2ccccc2C3=O)cc1
inactive: [1] -17.9% | [2] -3.6% | [3] 5.45% | [4] -29.6% | [5] 16.1% | [6] 15.5%

c1ccc2cc(N=Nc3cccc4ccccc34)ccc2c1
inactive: [1] -10.5% | [2] -17.9% | [3] 1.15% | [4] -19% | [5] 1.1% | [6] -7.75%

Cc1cc(N=Nc2ccc(C(=O)Nc3ccc4cc(S(=O)(=O)O)ccc4c3)cc2)c(N)c(N=Nc2ccc(N=Nc3ccc(O)c(C(=O)O)c3)cc2)c1N
inactive: [1] 8.2% | [2] 29.6% | [3] 53.8% | [4] -21.9% | [5] -11.3% | [6] 44.6%

CCCC(=O)Oc1ccc(CC)cc1
inactive: [1] 25.5% | [2] 15.4% | [3] 8.75% | [4] -20.4% | [5] 14.5% | [6] 20.9%

COc1cccc(N=NN2CCCC2)c1
inactive: [1] 16.2% | [2] 14.2% | [3] 17.8% | [4] 20.1% | [5] 7.15% | [6] 23.4%

Cc1cc(C)cc(C(C)C)c1
inactive: [1] -15.4% | [2] -4.35% | [3] -22.9% | [4] 5.95% | [5] -11.6% | [6] -6.95%

CC(=O)COc1ccccc1
inactive: [1] -2.7% | [2] -10.5% | [3] 7.75% | [4] 6.45% | [5] -6.85% | [6] 15.4%

N#CC1c2ccccc2C=CN1C(=O)c1ccccc1 (stereo unspecified)
inactive: [1] -15.9% | [2] -15.9% | [3] 12.5% | [4] -18.9% | [5] -8.95% | [6] -24.4%

Nc1nnc(-c2ccc(Cl)cc2)o1
inactive: [1] 21.3% | [2] -1.8% | [3] 21.2% | [4] 1.1% | [5] 0.05% | [6] 5.8%

CC(C)(C)NC(=O)c1cccc(C(N)=O)n1
inactive: [1] -10.4% | [2] -16.1% | [3] -11.8% | [4] -21.6% | [5] -4.25% | [6] -0.6%

O=C1c2ccccc2C(=O)C2C1C1C(=O)c3ccccc3C(=O)C21 (stereo unspecified)
inactive: [1] -14.6% | [2] -1.5% | [3] 2.45% | [4] -20.2% | [5] -8.6% | [6] 24.6%

CCOC(=O)C1=C(C)NC(C)=C(C(=O)OCC)C1
inactive: [1] 14.9% | [2] -5.8% | [3] -1.5% | [4] -41.1% | [5] 31.1% | [6] 13.5%

C/C=C(/C(=O)NC(N)=O)C(C)C
inactive: [1] -3.65% | [2] 3.15% | [3] -20.1% | [4] -48.3% | [5] -2.55% | [6] -2.85%

COCCOC(=O)C(O)c1ccccc1 (stereo unspecified)
inactive: [1] 23.9% | [2] 13.9% | [3] 9.05% | [4] 9% | [5] 12.8% | [6] 10.4%

CCCCn1nnnc1N
inactive: [1] 3.45% | [2] 6.4% | [3] -8.2% | [4] 12% | [5] 17.8% | [6] 6.85%

From PubChem BioAssay (NCI)
